The values that follow come from ChEMBL document CHEMBL1157539, “Thousands of chemical starting points for antimalarial lead identification” (Nature, 2010).

This assay concerns Plasmodium falciparum. The assay is described as follows: GSK_TCMDC: Inhibition of Plasmodium falciparum 3D7 in whole red blood cells, using parasite LDH activity as an index of growth. Test compounds present at 2uM. The class given is functional.
`COc1ccc(CNC2CCN(C)CC2)cc1-c1ccc(S(=O)(=O)NCc2ccccc2)c(F)c1.O=C(O)C(F)(F)F`: the Inhibition was 100%.

`Cc1cc(Cl)ccc1OC(C)C(=O)N1CCc2ccccc21` (stereo not given) showed an Inhibition of 94%.

For `CCOC(=O)c1cnc2c(OC)cc(OC)c(Cl)c2c1Nc1cccc(C)c1`, the Inhibition is 95%.

Take `Cc1ccc(NC(=S)NC2CCN(CCCCCNC(=O)/C=C/c3ccc(Cl)c(Cl)c3)CC2)cc1Cl`: the Inhibition turned out to be 100%.

Molecule `CS(=O)(=O)CCNC(=O)c1ccc(-c2cc3c(Nc4ccc5c(cnn5Cc5ccccc5)c4)ncnc3cn2)o1.Cl` had an Inhibition of 97%.

With `CN(Cc1ccc(-c2ccc(C(F)(F)F)cc2)cc1)C(=O)Cn1c(CCc2cccc(F)c2F)cc(=O)c2ccc(OCC3CCCN3C)cc21.O=C(O)C(O)C(O)C(=O)O` (stereo not given), the Inhibition is reported as 87%.

In turn, `Cc1cc(C(=O)Nc2ccc3c(c2)CCN3C2CCN(Cc3ccc(F)cc3Cl)C2)no1` (stereo not given) registered an Inhibition of 95%.

The molecule `CN(C)CCOc1ccc(-n2c(-c3nonc3N)nc3cncc(-c4ccc(F)cc4)c32)cc1` displayed an Inhibition of 97%.

As for `COC(=O)Nc1cc(C(F)(F)F)ccc1N1CCCC(NS(=O)(=O)c2ccc(C(C)(C)C)cc2)C1` (stereo not given), the Inhibition was 97%.

In the case of `FC(F)(F)c1ccc2[nH]c(-c3cccc(-c4ccc(CNCCN5CCNCC5)cc4)c3)nc2c1.O=C(O)C(F)(F)F`, the Inhibition worked out at 96%.

The molecule `COc1ccc(C(C)Nc2nc(N)c3cc(OC)c(OC)cc3n2)cc1.Cl` (stereo not given) had an Inhibition of 100%.

The molecule `COc1ccc(CNCc2ccc(F)cc2)cc1-c1ccc(S(=O)(=O)NCCN2CCCC2)c(C)c1.O=C(O)C(F)(F)F` gave an Inhibition of 98%.

For the molecule `CC(C)Oc1ccccc1-c1csc(C(=O)NCC2CCN(Cc3ccc(C(C)(C)C)cc3)C2)c1.O=C(O)C(F)(F)F` (stereo not given), the Inhibition came to 90%.

For `Nc1nc(N)c2cc(NC(=O)c3ccc(Cl)c(Cl)c3)ccc2n1`, the Inhibition is 100%.

Regarding `CN1CCCN(Cc2ccc(-c3ccc(NS(=O)(=O)c4cccc5cccnc45)cc3)cc2)CC1.O=C(O)C(F)(F)F`, the Inhibition stood at 99%.

Turning to `CC1CN(c2cccc3c2nc(-c2cncc(C#N)c2)n3CCNCc2ccccc2)CC(C)O1.O=C(O)C(F)(F)F` (stereo not given), the Inhibition amounted to 83%.

`O=C(Nc1cccc(-c2nn3ncccc3c2-c2ccnc(Nc3cccc(-c4cnco4)c3)n2)c1)c1c(F)cccc1F` registered an Inhibition of 97%.

Regarding `CC1CCCCC1N(C)C1CCN(CCCNC(=O)C=Cc2ccc(Cl)cc2Cl)CC1` (stereo not given), the Inhibition was 100%.

As for `O=C(Nc1ccc(-c2ccccc2)cc1)Nc1cccc(Cn2nc(Cl)c(N3CCCNCC3)cc2=O)c1.O=C(O)C(F)(F)F`, the Inhibition was determined as 100%.

Turning to `CCCOc1ccc(C=C(CC(=O)O)c2nc3ccccc3s2)cc1OCC`, the Inhibition came out at 89%.

Regarding `Cl.Fc1ccccc1COc1ccc(Nc2ncnc3ccc(-c4nnc(C(F)(F)F)o4)cc23)cc1Cl`, the Inhibition is listed as 100%.

Consider `C[C@H](NC(=O)[C@H](CCCCNC(=O)OC(C)(C)C)NC(=O)OC(C)(C)c1ccc(-c2ccccc2)cc1)C(=O)OCc1ccccc1`, for which the Inhibition is recorded as 97%.

`COc1ccc(C(=O)C2CCN(CCCCNC(=O)c3ccc(NC(=O)c4cc(Cl)cc(Cl)c4)cc3)CC2)cc1` came in with an Inhibition of 100%.

As for `CCOc1c(Br)cc(Cl)cc1CNCCCNc1nc2ccccc2[nH]1.Cl`, the Inhibition was found to be 98%.

Molecule `COc1ccc2nccc([C@@H](O)CN3CCC(NCc4nc5cc(F)cc(F)c5[nH]4)CC3)c2c1.O=C(O)C(=O)O` yielded an Inhibition of 99%.

In turn, `CCc1ccc(NC(=O)c2ccc(CN3CCCN(Cc4cccc(C)c4)CC3)cc2)cc1.O=C(O)C(F)(F)F` gave an Inhibition of 80%.

For the molecule `Cc1cc(N)c2cc(NC(=O)c3ccc4ccccc4c3)ccc2n1.Cl`, the Inhibition is given as 100%.

The molecule `O=C(CCc1c[nH]cn1)Nc1cccc(-c2ccc(-c3nc4ccccc4[nH]3)cc2)c1` displayed an Inhibition of 100%.

`CC(=O)O.CCC[C@@H]([C@@H](CC1CCCCC1)C(=O)N[C@H](C(=O)Nc1nccc(N)n1)C(C)(C)C)N(O)C=O` gave an Inhibition of 96%.

Consider `Cc1ccc(CN2CCN(Cc3cccc(NC(=O)c4ccc5ccccc5c4)c3)CC2)cc1C.O=C(O)C(F)(F)F`, for which the Inhibition was 89%.

With `O=C(NC1CCN(Cc2ccccc2)CC1)c1cc(-c2ccncc2)nc2ccc(Cl)cc12`, the Inhibition is listed as 97%.

For the molecule `CN(C)c1cccc(-c2cnc3ccc(NCc4cccc(Cl)c4)nn23)c1`, the Inhibition was determined as 99%.

In turn, `Cc1cc(Nc2ccc(OCc3ccccc3Cl)cc2)c2cc(Cl)ccc2n1.Cl` showed an Inhibition of 100%.

Molecule `COc1cc2nc(C)nc(Nc3ccc(Cc4ccccc4)cc3)c2cc1OC.Cl` returned an Inhibition of 100%.

For `CC(C)C(C(=O)Nc1ccc(S(=O)(=O)N(C)C)cc1)c1ccc(Cl)cc1` (stereo not given), the Inhibition was 100%.

`Cc1cc2[nH]c(-c3ccc(C(=O)NCCCN4CCN(c5cccc(Cl)c5)CC4)s3)nc2cc1Cl` came in with an Inhibition of 100%.

For the molecule `OC(COc1ccccc1-c1nc2ccccc2o1)CN1CCCN(CCc2ccccc2)CC1` (stereo not given), the Inhibition is reported as 97%.

`O=C(O)C(F)(F)F.c1ccc(CNCc2ccc(-c3ccc(-c4nc5ccccc5[nH]4)cc3)cc2)cc1`: the Inhibition worked out at 100%.

`N#Cc1cccc(Nc2ncc3c(-c4cccc(NC(=O)Cc5cccc(Cl)c5)c4)c[nH]c3n2)c1.O=C(O)C(F)(F)F` had an Inhibition of 100%.

As for `Cn1nc(-c2ccc(CNC3CCc4ccccc43)cc2)c2cnc(NCCCN3CCCC3)nc21` (stereo not given), the Inhibition is on record as 92%.
